These results are taken from PubChem BioAssay (EPA / NIEHS).

Assay [1] is described as follows: BSK_CASM3C_SRB: Viability Assessment in the BioMAP Diversity Plus: CASM3C Assay (AID 2283050).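 Also: total protein by SRB staining as cytotoxicity measure in parallel cultures.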 The settings on record: primary human coronary artery smooth muscle cells.
Read-out in assay [2]: Thrombomodulin, THBD (gene 7056)
The assay is described as follows: BSK_CASM3C_Thrombomodulin: BioMAP Diversity Plus: CASM3C Assay for Thrombomodulin Biomarker Activity (AID 2283051).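 Also: thrombomodulin protein level measured by ELISA 24 h after dosing.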 Particulars: primary human coronary artery smooth muscle cells; actives raise or lower the signal.

Read-out in assay [3]: Tissue Factor, F3 (gene 2152)
Description: BSK_CASM3C_TissueFactor: BioMAP Diversity Plus: CASM3C Assay for Tissue Factor Biomarker Activity (AID 2283052).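 Also: cell surface tissue factor protein level read by ELISA.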 Particulars: primary human coronary artery smooth muscle cells; actives raise or lower the signal.

Read-out in assay [4]: Interferon-gamma inducible Protein 10 (IP10), CXCL10 (gene 3627)
Description: BSK_hDFCGF_IP10: BioMAP Diversity Plus: hDFCGF Assay for Interferon-gamma inducible Protein 10 (IP10) Biomarker Activity (AID 2283053). The settings on record: primary human foreskin fibroblasts; actives raise or lower the signal. The gist of the method:
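IP-10 levels, quantified by ELISA, are taken from human foreskin fibroblast cultures 24 h after chemical treatment, with DMSO serving as negative control and baseline for bidirectional analysis.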

Read-out in assay [5]: Urokinase-type plasminogen activator receptor (uPAR), PLAUR (gene 5329)
The assay is described as follows: BSK_CASM3C_uPAR: BioMAP Diversity Plus: CASM3C Assay for Urokinase-type plasminogen activator receptor (uPAR) Biomarker Activity (AID 2283054).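 Also: cell-surface uPAR protein level quantified by ELISA.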 The settings on record: primary human coronary artery smooth muscle cells; actives raise or lower the signal.

Read-out in assay [6]: Vascular cell adhesion molecule 1 (VCAM1), VCAM1 (gene 7412)
The assay is described as follows: BSK_CASM3C_VCAM1: BioMAP Diversity Plus: CASM3C Assay for Vascular cell adhesion molecule 1 (VCAM1) Biomarker Activity (AID 2283055).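 Also: VCAM-1 protein level quantified by ELISA on the cells.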 Particulars: primary human coronary artery smooth muscle cells; actives raise or lower the signal.

Read-out in assay [7]: Collagen III, COL3A1 (gene 1281)
The assay is described as follows: BSK_hDFCGF_CollagenIII: BioMAP Diversity Plus: hDFCGF Assay for Collagen III Biomarker Activity (AID 2283056). Particulars: primary human foreskin fibroblasts; actives raise or lower the signal. The method in brief: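 ELISA readout of Collagen III in human dermal (foreskin) fibroblasts, taken 24 h post-treatment. Gain or loss relative to DMSO vehicle fitted in both directions.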

Read-out in assay [8]: Epidermal growth factor receptor (EGFR), EGFR (gene 1956)
The assay is described as follows: BSK_hDFCGF_EGFR: BioMAP Diversity Plus: hDFCGF Assay for Epidermal growth factor receptor (EGFR) Biomarker Activity (AID 2283057). Particulars: primary human foreskin fibroblasts; actives raise or lower the signal. The gist of the method:
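Measured by ELISA: EGFR levels on primary human foreskin fibroblasts 24 h after chemical treatment, analysed relative to DMSO with bidirectional fitting.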

Read-out in assay [9]: Interleukin-8 (IL8), CXCL8 (gene 3576)
The assay is described as follows: BSK_hDFCGF_IL8: BioMAP Diversity Plus: hDFCGF Assay for Interleukin-8 (IL8) Biomarker Activity (AID 2283058). Particulars: primary human foreskin fibroblasts; actives raise or lower the signal. The method in brief:
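IL-8 levels read by ELISA at 24 hours after dosing human skin fibroblast cultures. Parallel SRB staining assessed overt cytotoxicity, and gain or loss of signal was fitted against DMSO control.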

The nature of assay [10]: BSK_hDFCGF_Proliferation: Cell Proliferation Assessment in the BioMAP Diversity Plus: hDFCGF Assay (AID 2283059).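 Also: curves fitted for both rise and fall of signal versus DMSO baseline.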 Particulars: primary human foreskin fibroblasts. The method in brief: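 Primary human foreskin fibroblasts, sub-confluent; […]; 10% TCA fix, 0.1% SRB stain, A560 total protein. Gain/loss fitted bidirectionally vs DMSO control.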
Assay [11] in a line: BSK_hDFCGF_SRB: Viability Assessment in the BioMAP Diversity Plus: hDFCGF Assay (AID 2283061).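 Also: cells exposed to compound for 24 h before the read.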 The settings on record: primary human foreskin fibroblasts. The method in brief: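 Viability was read as total protein: after 10% TCA fixation, wells were stained with 0.1% sulforhodamine B and read at 560 nm. Primary human foreskin fibroblasts were dosed for 24 h, with bidirectional fitting versus DMSO.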

Read-out in assay [12]: TIMP metallopeptidase inhibitor 1 (TIMP1), TIMP1 (gene 7076)
The assay is described as follows: BSK_hDFCGF_TIMP1: BioMAP Diversity Plus: hDFCGF Assay for TIMP metallopeptidase inhibitor 1 (TIMP1) Biomarker Activity (AID 2283062). Particulars: primary human foreskin fibroblasts; actives raise or lower the signal. The gist of the method:
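TIMP-1 measured by ELISA 24 h after chemical dosing of primary human skin fibroblasts, with gain or loss fitted relative to DMSO. Parallel SRB staining (560 nm) monitored overt cytotoxicity.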

Read-out in assay [13]: Matrix Metallopeptidase 1 (MMP1), MMP1 (gene 4312)
The assay is described as follows: BSK_hDFCGF_MMP1: BioMAP Diversity Plus: hDFCGF Assay for Matrix Metallopeptidase 1 (MMP1) Biomarker Activity (AID 2283064). Particulars: primary human foreskin fibroblasts; actives raise or lower the signal. The gist of the method: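 Primary human foreskin fibroblasts exposed to chemicals for 24 h; MMP1 measured by ELISA. Cytotoxicity tracked by SRB staining in parallel cultures; bidirectional fit relative to DMSO.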

Read-out in assay [14]: Vascular cell adhesion molecule 1 (VCAM1), VCAM1 (gene 7412)
The assay is described as follows: BSK_hDFCGF_VCAM1: BioMAP Diversity Plus: hDFCGF Assay for Vascular cell adhesion molecule 1 (VCAM1) Biomarker Activity (AID 2283065).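 As to AC50: VCAM-1 protein level quantified by ELISA after 24 h chemical exposure.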 Particulars: primary human foreskin fibroblasts; actives raise or lower the signal. The gist of the method: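 ELISA readout of VCAM-1 on human dermal fibroblast primary cultures, 24 h after chemical exposure. Gain or loss of signal fitted in both directions against DMSO baseline.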

Read-out in assay [15]: Plasminogen activator inhibitor-1 (PAI1), SERPINE1 (gene 5054)
The assay is described as follows: BSK_hDFCGF_PAI1: BioMAP Diversity Plus: hDFCGF Assay for Plasminogen activator inhibitor-1 (PAI1) Biomarker Activity (AID 2283066). The settings on record: primary human foreskin fibroblasts; actives raise or lower the signal. The gist of the method: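 PAI-1 levels, determined by ELISA, served as the endpoint in human foreskin fibroblast cultures exposed to compound for 24 h, with DMSO as baseline.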

Read-out in assay [16]: Intercellular Adhesion Molecule 1 (ICAM1), ICAM1 (gene 3383)
Description: BSK_KF3CT_ICAM1: BioMAP Diversity Plus: KF3CT Assay for Intercellular Adhesion Molecule 1 (ICAM1) Biomarker Activity (AID 2283067). The settings on record: primary human keratinocytes with fibroblasts; actives raise or lower the signal. The method in brief:
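Cell-surface ICAM-1 was measured by ELISA 24 h after dosing primary human skin keratinocytes co-cultured with fibroblasts. Parallel SRB staining tracked overt cytotoxicity. Gain or loss of signal was fitted relative to DMSO.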

Read-out in assay [17]: Interferon-gamma inducible Protein 10 (IP10), CXCL10 (gene 3627)
Description: BSK_KF3CT_IP10: BioMAP Diversity Plus: KF3CT Assay for Interferon-gamma inducible Protein 10 (IP10) Biomarker Activity (AID 2283068). Particulars: primary human keratinocytes with fibroblasts; actives raise or lower the signal. The gist of the method:
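In a primary skin co-culture of keratinocytes and fibroblasts, IP-10 is quantified by ELISA at 24 h after dosing. SRB staining of parallel wells monitors overt toxicity. Curves are fitted both directions against DMSO.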

Assay [18] is described as follows: BSK_KF3CT_SRB: Viability Assessment in the BioMAP Diversity Plus: KF3CT Assay (AID 2283069).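 Also: total protein by sulforhodamine B staining as a cytotoxicity measure; read 24 h after compound addition.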 The settings on record: primary human keratinocytes with fibroblasts. The gist of the method:
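Human keratinocyte and foreskin fibroblast co-culture exposed to chemical for 24 h. Total protein measured in parallel cultures by 0.1% sulforhodamine B staining after 10% TCA fixation, read at 560 nm; bidirectional fit relative to DMSO.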

Molecules are shown by their SMILES. Activity calls are given as the source filed them. The calls were made as follows: active = hit-call score of the fitted dose curve at least 0.9, where 1 is the maximum; inactive = score below 0.9.

As for `CC(C)C1(C)N=C(c2nc3ccccc3cc2C(=O)O)NC1=O` (stereo not drawn), the outcome in assay [1], in [2], in assay [3], in assay [4], in assay [5] and in assay [6] was inactive. In addition, the outcome in assay [7], in [8], in [9], in [10], in assay [11] and in assay [12] was inactive. Besides, the outcome in [13], in [14], in assay [15], in [16], in [17] and in assay [18] was inactive.
`CN(C)C(=S)SSC(=S)N(C)C`: the outcome in [1], in [3] and in [5] was inactive. The AC50 (in general, the midpoint of the concentration-response curve, whichever way the signal moves) in assay [2] is 9.88 µM (active); in [4], 2.74 µM (active); in assay [6] it was 11.5 µM (active); in [7], 6.36 µM (active); in [8], 5.9 µM (active); in [9], 7.67 µM (active). Also, the half-maximal activity concentration (AC50) in assay [10] is 2.76 µM (active); in assay [11], 4.96 µM (active); in [12], 9.76 µM (active); in assay [13], 5.34 µM (active); in assay [14], 4.12 µM (active); in assay [15], 5.64 µM (active). Besides, the AC50 is 6.42 µM (active) in [16], 6.1 µM (active) in assay [17] and 7.21 µM (active) in [18].
For `Cc1ccc(-c2c(Cl)nc(C#N)n2S(=O)(=O)N(C)C)cc1`, the result in [1], in assay [2], in assay [3], in assay [5], in assay [6] and in assay [8] was inactive. The outcome in [9], in [13], in assay [15], in assay [16] and in [17] was inactive. Further, the concentration at half-maximal activity (AC50) in [4] is 6.3 µM (active); in [7], 13.9 µM (active); in assay [10], 17 µM (active); in assay [11], 14.5 µM (active); in assay [12] it was 18.3 µM (active); in [14] it was 4.39 µM (active). Moreover, the AC50 in assay [18] was 11.3 µM (active).
On to `C=CC1(C)OC(=O)N(c2cc(Cl)cc(Cl)c2)C1=O` (stereo not drawn), for which the outcome in assay [1], in [2], in [3], in assay [4], in assay [5] and in assay [6] was inactive. Further, the outcome in assay [7], in assay [8], in [9], in [10], in assay [11] and in assay [12] was inactive. For the same compound, the outcome in [13], in assay [14], in [15], in assay [16], in assay [17] and in [18] was inactive.
In the case of `COc1ccc(C(c2ccc(OC)cc2)C(Cl)(Cl)Cl)cc1`, the concentration at half-maximal activity (AC50) in [1] is 18.4 µM (active); in assay [2], 13.1 µM (active); in [4] it was 20 µM (active); in assay [10], 6.21 µM (active); in assay [11] it was 11 µM (active); in assay [13], 5.09 µM (active). The AC50 is 20 µM (active) in assay [14], 14.7 µM (active) in assay [15] and 8.76 µM (active) in [18]. Also, the outcome in assay [3], in assay [5], in assay [6], in assay [7], in assay [8] and in assay [9] was inactive. Further, the result in assay [12], in assay [16] and in assay [17] was inactive.
Take `CS/C(C)=N/OC(=O)N(C)SN(C)C(=O)O/N=C(\C)SC`: the AC50 was 31.2 µM (active) in assay [1]; 8.62 µM (active) in assay [4]; 31.5 µM (active) in [5]; 30.8 µM (active) in assay [6]; 3.73 µM (active) in assay [10]; 11.7 µM (active) in assay [11]. Further, the AC50 in assay [15] was 12 µM (active); in assay [16] it was 11.1 µM (active); in assay [17] it was 12.4 µM (active); in assay [18], 12.5 µM (active). Moreover, the outcome in assay [2], in assay [3], in assay [7], in assay [8], in assay [9] and in assay [12] was inactive. The result in [13] and in assay [14] was inactive.
